PubChem BioAssay
Activity calls are given as the source filed them. Unless noted, how the calls were made is not given here.

Columns and labels:
[1] = test system: Wnt5a (protein binding on small-molecule microarray); assay: Wnt5a binders on small-molecule microarray, primary screen, biophysical, 635/667 nm fluorescence (AID 1142); conditions: 635 nm fluorescence, higher = more signal;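 further: fluorescence read at 667 nm with signal to noise per printed feature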
[2] = cell viability in Huh7 cells, primary screen, cytotoxicity control for HCV replication inhibitor project, CellTiter-Glo luminescence, basal, 48 h (AID 1143); conditions: Huh7 HCV replicon, higher = more signal, called active from +8 up or from −8 down;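 further: Huh7 hepatoma cells carrying a hepatitis C replication reporter with no stimulus; test concentration not given here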
[3] = P. aeruginosa biofilm formation inhibitors, primary screen, PAO1 strain, BacTiter-Glo luminescence, LB-PBS (AID 1144); conditions: 12 h, higher = more signal
[4] = CREB reporter modulators without forskolin, primary screen, cell-based, PC12, CRE-LacZ reporter, unstimulated (AID 1145); conditions: no forskolin, luminescence, 4.5 h, higher = more signal, called active from +8 up or from −8 down
[5] = CREB reporter modulators under forskolin, primary screen, cell-based, PC12, CRE-LacZ reporter, forskolin-stimulated (AID 1146); conditions: luminescence, 4.5 h, higher = more signal, called active from +8 up or from −8 down;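 further: PC12 cells with 6xCRE LacZ reporter stimulated by forskolin 10 µM; beta-galactosidase reporter signal reflecting CREB driven transcription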
[6] = biological target: Streptavidin (Streptomyces avidinii) (UniProt P22629); assay: streptavidin binders on small-molecule microarray, primary screen, artefact control for SMM compound annotation, biophysical, 635/667 nm fluorescence (AID 1147); conditions: streptavidin binding, higher = more signal;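 further: signal reflects streptavidin binding to arrayed compounds as a control protein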
Chain of Streptavidin (Streptomyces avidinii) (P22629 whole entry, looked up): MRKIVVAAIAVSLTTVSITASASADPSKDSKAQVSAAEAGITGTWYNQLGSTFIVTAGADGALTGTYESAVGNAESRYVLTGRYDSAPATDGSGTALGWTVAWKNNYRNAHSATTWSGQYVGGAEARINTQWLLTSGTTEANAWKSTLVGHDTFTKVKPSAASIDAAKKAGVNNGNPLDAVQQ

[7] = small-molecule binders of probe aInhba, primary screen, biochemical, small-molecule microarray, 635/667 nm fluorescence (AID 1148); conditions: higher = more signal;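 further: score merges 667nm spot fluorescence with signal-to-noise for antibody binding to printed compounds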
[8] = biological target: Torsin-1A (Homo sapiens) (UniProt O14656); assay: torsin A binders from cell lysate, primary screen, small-molecule microarray, wild-type, 635/667 nm (AID 1149); conditions: COS7 hTOR1A-WT lysate, 635 nm fluorescence, higher = more signal
Chain of Torsin-1A (Homo sapiens) (O14656 whole entry, looked up): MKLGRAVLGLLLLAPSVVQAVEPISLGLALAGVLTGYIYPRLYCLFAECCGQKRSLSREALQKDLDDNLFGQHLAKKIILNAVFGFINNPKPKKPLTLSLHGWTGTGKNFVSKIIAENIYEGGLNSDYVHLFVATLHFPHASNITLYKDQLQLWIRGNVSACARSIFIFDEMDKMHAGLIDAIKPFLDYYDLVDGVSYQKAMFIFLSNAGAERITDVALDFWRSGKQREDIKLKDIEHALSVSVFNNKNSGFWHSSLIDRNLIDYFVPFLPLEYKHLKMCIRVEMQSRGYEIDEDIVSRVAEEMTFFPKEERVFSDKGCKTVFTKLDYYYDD

[9] = biological target: Torsin-1A (Homo sapiens) (UniProt O14656); assay: small-molecule binders of mutant TOR1A in lysate, primary screen, cell lysate, small-molecule microarray, COS7 lysate, 635/667 nm fluorescence (AID 1150); conditions: COS7 hTOR1A mutant lysate, 635 nm fluorescence, higher = more signal;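 further: score pools 667 nm emission and signal to noise measuring lysate protein binding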
[10] = test system: Sonic hedgehog protein (Shh); assay: small-molecule binders of Shh protein, primary screen, biochemical, small-molecule microarray, 635/667 nm fluorescence (AID 1151); conditions: small-molecule microarray binding, 635 nm fluorescence; higher = more signal;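 further: Shh protein binding to compounds spotted on small-molecule microarray slides; score combines spot fluorescence intensity with signal-to-noise across triplicate slides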
[11] = E. coli DRC41 culture turbidity changes, primary screen, E. coli filamentation inducer project, strain DRC41, OD650, 48 h (AID 1152);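 further: E. coli MC1000 strain DRC41 lacking acrAB efflux pump and sulA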; conditions: E. coli DRC41 (acrAB sulA), higher = more signal, called active from +8 up or from −8 down
[12] = small-molecule binders of probe aLefty1, primary screen, biochemical, small-molecule microarray, 635/667 nm fluorescence (AID 1153); conditions: higher = more signal;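 further: score merges spot fluorescence with signal-to-noise ratio from the scanned slide images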
[13] = PSAC antagonists in infected red cells, primary screen, cell-based, P. falciparum Indochina, OD700, 1 h (AID 1154); conditions: P. falciparum Indochina infected RBC osmotic lysis, higher = more signal, called active from +8 up or from −8 down
[14] = PSAC antagonists in infected red cells, primary screen, cell-based, P. falciparum Indochina, OD700, 2 h (AID 1155);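 further: lysis reports solute entry through the parasite surface anion channel PSAC; channel blockers reduce lysis of infected cells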; conditions: P. falciparum Indochina infected erythrocytes, osmotic lysis OD700; higher = more signal, called active from +8 up or from −8 down
[15] = osmotic lysis modulators in infected erythrocytes, primary screen, PSAC antagonist project, cell-based, P. falciparum Indochina, OD700, 3 h (AID 1156); conditions: higher = more signal, called active from +8 up or from −8 down
[16] = PSAC antagonists in infected red cells, primary screen, cell-based, P. falciparum Indochina, OD700, 18 h (AID 1157); conditions: P. falciparum Indochina infected erythrocytes, osmotic lysis OD700, 18 h; higher = more signal, called active from +8 up or from −8 down
[17] = modulators of S6 phosphorylation in cells, primary screen, cell-based, A549, cytoblot, luminescence, serum-stimulated (AID 1158); conditions: A549 phospho-S6 cytoblot, 5 h, higher = more signal;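 further: serum-stimulated A549 lung adenocarcinoma cells; signal is phosphorylated S6 detected by cytoblot immunostaining with HRP secondary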
[18] = biological target: NADPH oxidase 2 (Homo sapiens) (UniProt P04839); assay: NOX2-dependent H2O2 signal modulators, primary screen, NOX inhibitor project, cell-based, HEK293-NOX2, PMA-stimulated, Amplex Red fluorescence (AID 1159); conditions: 45 min, higher = more signal, called active from +8 up or from −8 down; further: test concentration not given here
Chain of NADPH oxidase 2 (Homo sapiens) (P04839 whole entry, looked up): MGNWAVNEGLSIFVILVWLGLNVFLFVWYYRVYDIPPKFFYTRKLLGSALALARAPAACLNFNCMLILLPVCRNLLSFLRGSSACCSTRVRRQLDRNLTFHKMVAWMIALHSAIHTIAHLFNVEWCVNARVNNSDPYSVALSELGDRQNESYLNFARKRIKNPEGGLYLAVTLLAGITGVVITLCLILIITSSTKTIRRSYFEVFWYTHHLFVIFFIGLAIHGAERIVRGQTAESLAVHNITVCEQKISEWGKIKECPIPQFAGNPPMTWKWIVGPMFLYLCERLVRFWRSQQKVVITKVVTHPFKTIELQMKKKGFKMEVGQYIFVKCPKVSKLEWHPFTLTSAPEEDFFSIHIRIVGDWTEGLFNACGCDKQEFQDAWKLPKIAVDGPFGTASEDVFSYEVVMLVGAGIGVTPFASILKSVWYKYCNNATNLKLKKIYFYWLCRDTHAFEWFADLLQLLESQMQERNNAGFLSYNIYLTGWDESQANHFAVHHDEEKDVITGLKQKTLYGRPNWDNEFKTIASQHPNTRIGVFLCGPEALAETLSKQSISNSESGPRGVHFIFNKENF

[19] = biological target: NADPH oxidase 4 (Homo sapiens) (UniProt Q9NPH5); assay: NOX4-dependent H2O2 signal modulators, primary screen, NOX inhibitor project, cell-based, HEK293-NOX4, tetracycline-induced, Amplex Red fluorescence (AID 1160); conditions: 45 min, higher = more signal, called active from +8 up or from −8 down
Chain of NADPH oxidase 4 (Homo sapiens) (Q9NPH5 whole entry, looked up): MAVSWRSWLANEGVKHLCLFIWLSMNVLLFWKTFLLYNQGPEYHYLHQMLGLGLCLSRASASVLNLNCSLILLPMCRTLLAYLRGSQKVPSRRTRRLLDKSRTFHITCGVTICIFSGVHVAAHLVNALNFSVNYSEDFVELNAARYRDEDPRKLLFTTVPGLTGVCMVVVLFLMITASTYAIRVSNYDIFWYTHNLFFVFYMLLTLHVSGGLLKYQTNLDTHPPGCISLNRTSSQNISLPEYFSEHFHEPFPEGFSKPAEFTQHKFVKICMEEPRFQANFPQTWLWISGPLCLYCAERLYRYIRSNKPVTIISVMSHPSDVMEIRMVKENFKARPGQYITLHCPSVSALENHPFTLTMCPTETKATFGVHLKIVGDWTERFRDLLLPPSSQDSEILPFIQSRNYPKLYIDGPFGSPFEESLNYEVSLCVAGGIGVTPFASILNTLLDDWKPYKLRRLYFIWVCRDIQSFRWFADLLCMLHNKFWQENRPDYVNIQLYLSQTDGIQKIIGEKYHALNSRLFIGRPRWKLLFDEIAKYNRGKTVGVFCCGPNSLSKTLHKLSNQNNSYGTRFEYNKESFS

[20] = biological target: NADPH oxidase 5 (Homo sapiens) (UniProt Q96PH1); assay: NOX5-dependent H2O2 signal modulators, primary screen, NOX inhibitor project, cell-based, HEK293-NOX5, Amplex Red fluorescence (AID 1161); conditions: HEK293-NOX5, ionomycin, 45 min, higher = more signal
Chain of NADPH oxidase 5 (Homo sapiens) (Q96PH1 whole entry, looked up): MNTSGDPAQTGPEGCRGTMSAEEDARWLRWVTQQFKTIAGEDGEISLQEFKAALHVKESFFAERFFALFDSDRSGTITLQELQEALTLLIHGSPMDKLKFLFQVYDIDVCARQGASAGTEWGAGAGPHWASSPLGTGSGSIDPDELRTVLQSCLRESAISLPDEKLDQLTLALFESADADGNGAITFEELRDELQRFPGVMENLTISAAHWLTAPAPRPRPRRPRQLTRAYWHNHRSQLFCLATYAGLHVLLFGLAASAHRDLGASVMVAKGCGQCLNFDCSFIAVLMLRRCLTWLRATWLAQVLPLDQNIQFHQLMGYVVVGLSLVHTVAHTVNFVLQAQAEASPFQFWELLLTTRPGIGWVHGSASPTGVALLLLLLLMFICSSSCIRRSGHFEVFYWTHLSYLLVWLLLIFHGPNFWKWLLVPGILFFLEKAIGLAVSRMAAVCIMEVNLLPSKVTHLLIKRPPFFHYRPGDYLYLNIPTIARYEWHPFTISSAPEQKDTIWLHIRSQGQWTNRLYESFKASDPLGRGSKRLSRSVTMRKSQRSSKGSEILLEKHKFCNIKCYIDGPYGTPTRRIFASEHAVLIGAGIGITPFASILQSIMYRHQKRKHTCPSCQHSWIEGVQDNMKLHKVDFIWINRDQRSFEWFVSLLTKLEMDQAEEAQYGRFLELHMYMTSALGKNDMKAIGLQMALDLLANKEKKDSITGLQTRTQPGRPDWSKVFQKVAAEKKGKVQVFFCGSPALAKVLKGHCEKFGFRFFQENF

SMILES	composite z-score [1]	z-score [2]	z-score [3]	z-score [4]	z-score [5]	composite z-score [6]	composite z-score [7]	composite z-score [8]	composite z-score [9]	composite z-score [10]	z-score [11]	composite z-score [12]	z-score [13]	z-score [14]	z-score [15]	z-score [16]	z-score [17]	z-score [18]	z-score [19]	z-score [20]
O=C1O[C@@H](c2ccccc2)[C@@H](c2ccccc2)N2[C@@H](c3ccc(O)cc3)[C@]3(C(=O)Nc4ccccc43)[C@@H](C(=O)NC[C@H](O)c3ccccc3)[C@H]12	0.062	-2.34 (inactive)	0.184 (inactive)	0.0921 (inactive)	0.175 (inactive)	-0.26	-0.176	-1	0.371	0.142	2.14 (inactive)	-0.151	1.36 (inactive)	-1.01 (inactive)	-1.22 (inactive)	-1.89 (inactive)	1.09	0.0877 (inactive)	-0.423 (inactive)	1.42
C=C[C@H](OC)[C@@H](OC(=O)Nc1ccc(SC)cc1)c1ccc(OCCO)cc1	0.712	-1.24 (inactive)	-1.2 (inactive)	1.55 (inactive)	-0.648 (inactive)	-0.414	-0.123	0.212	0.792	0.255	-0.356 (inactive)	-0.101	26 (active)	15.7 (active)	2.51 (inactive)	1.82 (inactive)	0.306	0.228 (inactive)	0.103 (inactive)	0.99
COC(=O)[C@@]1(Cc2ccc(F)cc2)[C@H]2c3cc(C(=O)N(C)C)n(CCCNc4ccc(C(F)(F)F)cc4Cl)c3C[C@H]2CN1C(=O)c1ccccc1	0.72	-3.53 (inactive)	-0.119 (inactive)	-0.379 (inactive)	0.607 (inactive)	1.8	0.572	-0.335	0.547	-0.576	-1.74 (inactive)	0.634	1.36 (inactive)	0.986 (inactive)	0.277 (inactive)	1.33 (inactive)	-0.0991	0.844 (inactive)	0.619 (inactive)	0.897
CCCNC(=O)[C@@]1(c2ccc([N+](=O)[O-])cc2)CC(=O)N(CC23CC4CC(CC(C4)C2)C3)[C@@H]1c1ccc(CO)cc1I	0.572	-5.46 (inactive)	0.468 (inactive)	0.234 (inactive)	0.299 (inactive)	0.131	0.834	0.253	0.55	0.825	0.0121 (inactive)	0.181	26 (active)	13.3 (active)	1.82 (inactive)	1.87 (inactive)	-0.151	1.15 (inactive)	-0.037 (inactive)	2.21
CCOC(=O)C[C@H]1[C@H](OC(=O)c2ccc(C(=O)c3ccccc3)cc2)[C@@H](NC(=O)c2ccc3ccccc3n2)c2cc(OCCCO)ccc2N1C(=O)c1ccc2ccccc2n1	0.211	0.0729 (inactive)	-0.754 (inactive)	2.05 (inactive)	-1.22 (inactive)	0.47	0.0778	0.323	0.134	-0.0692	1.14 (inactive)	0.464	5.2 (inactive)	1.1 (inactive)	-0.327 (inactive)	0.579 (inactive)	0.495	-0.0371 (inactive)	0.532 (inactive)	1.03
O=C1OCCC=C[C@H]2OC34C=CCN(c5ccc6ccccc6c5)C(=O)[C@H]3N(CCCCCCO)C(=O)[C@@H]4C12 (stereo not given in full)	-0.315	-0.211 (inactive)	-0.0556 (inactive)	0.0605 (inactive)	0.771 (inactive)	-1.1	-0.179	2.39	2.75	-0.305	0.901 (inactive)	-0.0536	0.856 (inactive)	0.712 (inactive)	0.738 (inactive)	0.426 (inactive)	1.08	1.42 (inactive)	0.441 (inactive)	2.68
CCCNC(=O)[C@@]1(C)c2ccccc2C(=O)N(Cc2cc(C(F)(F)F)cc(C(F)(F)F)c2)[C@H]1c1ccc(CO)cc1	-0.332	-5.52 (inactive)	-0.889 (inactive)	0.0548 (inactive)	0.532 (inactive)	-0.974	-0.128	-0.0659	-0.216	0.103	-0.253 (inactive)	-0.0711	4.6 (inactive)	-0.305 (inactive)	1.97 (inactive)	-0.754 (inactive)	1.49	-1.98 (inactive)	-3.17 (inactive)	-3.73
C[N+](C)(C)CCCC[C@@H]1NC(=O)[C@@H]2C[C@H](C(=O)NCCCCCCNC(=O)CS)[C@H](c3cccc(OCCO)c3)N2C1=O	-0.326	0.214 (inactive)	-0.555 (inactive)	-0.671 (inactive)	-0.29 (inactive)	-1.12	-0.231	0.23	1.87	1.54	-0.0169 (inactive)	-0.012	5.87 (inactive)	1.39 (inactive)	-0.293 (inactive)	0.644 (inactive)	0.133	1.85 (inactive)	1.12 (inactive)	1.45
